# Bioassay records from PubChem BioAssay.
# Most compounds without a hit are left out; they make up all but 17% or so of the library.
# TDP1 cell CPT: DT40-hTDP1 cell growth loss with CPT. chicken DT40 Tdp1-/-;hTDP1 cells + 20 nM CPT, ATP luminescence, 48 h. AID 686979. 12% of 420,000 active. Potency, µM (titrated, usually from 46.2 µM), for the others: at the top dose activity change, negative = growth inhibition, hits mostly inhibitors; further: on the % scale 0 is the no-effect control and ±100 the full control effect; nearly all actives have a fitted effect of over 55% in size
#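 Chicken DT40 Tdp1-/- cells stably complemented with human TDP1 were seeded at 400 cells/well in medium containing 20 nM camptothecin, exposed to pin-transferred compounds, and grown at 37 °C for at least 48 hr. Viability was read as ATP luminescence.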
# TDP1 block: TDP1 (human) enzyme inhibition; Potency, µM (series often up to 130 µM), inactives show at the top dose activity change, negative = inhibition, most hits filed as inhibitors; AID 485290; 0.28% of 350,000 active; recombinant TDP1, AlphaScreen DNA substrate cleavage; further: on the % scale 0 is the no-effect control and ±100 the full control effect; nearly all actives have a fitted effect of over 40% in size
# Target sequence (Q9NUW8 whole entry, looked up): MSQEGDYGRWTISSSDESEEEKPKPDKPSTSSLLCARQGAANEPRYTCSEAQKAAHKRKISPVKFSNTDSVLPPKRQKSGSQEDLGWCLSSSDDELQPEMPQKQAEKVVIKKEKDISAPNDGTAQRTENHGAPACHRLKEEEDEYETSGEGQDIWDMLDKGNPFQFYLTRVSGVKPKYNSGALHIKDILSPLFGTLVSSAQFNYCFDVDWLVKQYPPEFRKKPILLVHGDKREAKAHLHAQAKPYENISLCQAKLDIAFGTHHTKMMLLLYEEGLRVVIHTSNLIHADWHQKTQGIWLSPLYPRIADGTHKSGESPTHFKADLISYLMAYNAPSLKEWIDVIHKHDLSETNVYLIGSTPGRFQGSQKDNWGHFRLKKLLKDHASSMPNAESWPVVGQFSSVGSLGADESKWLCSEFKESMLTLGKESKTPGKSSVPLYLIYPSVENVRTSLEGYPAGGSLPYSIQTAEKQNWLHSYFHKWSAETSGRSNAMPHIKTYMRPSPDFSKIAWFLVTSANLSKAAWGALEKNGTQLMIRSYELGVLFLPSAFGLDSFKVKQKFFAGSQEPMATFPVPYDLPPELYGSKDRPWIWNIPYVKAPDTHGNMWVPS
#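 E. coli-derived human Tdp1, 1 nM final. Cpd preinc 15 min RT; substrate 15 nM final, 5 min RT; AS bead mix 10 ug/ml final, 10 min RT. Signal loss = tyrosine-FITC cleavage. No-enzyme wells = max signal.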
# DT40 TDP1 no CPT: qHTS for Inhibitors of human tyrosyl-DNA phosphodiesterase 1 (TDP1): qHTS in cells in absence of CPT. DT40 Tdp1-/- hTDP1 cells, no CPT, ATP luminescence, 48 h. Potency, µM (series often up to 46.2 µM), inactives show at the top dose activity change, negative = growth inhibition, hits mostly inhibitors. 15% of 420,000 active. AID 686978, 2013; further: on the % scale 0 is the no-effect control and ±100 the full control effect; nearly all actives have a fitted effect of over 55% in size
#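 Seeded 400 DT40-hTDP1 cells/well (vehicle DMSO, no 20 nM CPT); pinned compounds; ≥48 hr at 37 °C; CellTiter-Glo luminescence as viability measure.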
# ClpP mod: qHTS Assay for Activators of ClpP; Potency, µM (titrated, usually from 57.5 µM), without a hit: at the highest dose activity change, negative = active; purified B. subtilis ClpP, FRET peptide cleavage, 20 min; ATP-dependent Clp protease proteolytic subunit (Bacillus subtilis (strain 168)), P80244; AID 651965, 2013; 1.9% of 340,000 active; active means well fitted falling curve with a large enough effect; inconclusive means small, poorly fitted or top-dose-only effect; inactive means no such curve, though single readings can be large or run the other way; further: the source files actives as falling curves though it sought activators and does not explain the sign; nearly all actives have a fitted effect of over 65% in size
#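 Purified B. subtilis ClpP, 10 microg/mL final in Tris/HCl pH8 with KCl, BSA, glycerol and Tween-20, cleaved an Abz/nitrotyrosine-quenched decapeptide. Fluorescence (ex 320, em 430) was read at 0 and 20 min at room temperature. Delta was normalized to 5.8 microM ADEP and DMSO/no-enzyme controls.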
# * hit, by the source's call; u = inconclusive; x = no result given; [ ] = another dose, or the depositor's remark. Unless noted, the call rests on the fitted dose curve; in most records, active means well fitted curve in the direction sought with a large enough effect; inconclusive means small, poorly fitted or top-dose-only effect, or another doubt; inactive means no such curve, though single readings can be large; an effect the other way counts as inactive or inconclusive. Potency means the concentration at half of the fitted maximal effect.
SMILES,TDP1 cell CPT,TDP1 block,DT40 TDP1 no CPT,ClpP mod
CC(=O)Nc1ccc(-c2nnc(SCC(=O)c3ccc4c(c3)Cc3ccccc3-4)n2C)cc1,13µM*,5.3%,11.6µM*,-13.7%
CCOC(=O)c1ccc(NC(=S)NCCc2ccc(F)cc2)cc1,u,5.4%,u,x
O=C(NCCc1csc(-c2ccccc2)n1)c1c(F)cccc1Cl,2.0%,-2.3%,u,x
O=C(NCCCc1nc2ccccc2n1Cc1ccc(Cl)cc1)c1ccco1,u,7.4%,16.4µM*,-1.2%
Cc1cccc(NC(=O)CCn2cnc3ccccc3c2=O)c1,u,-8.8%,u,-4.0%
CC1(C(=O)NS(=O)(=O)c2ccc(C#N)cc2)CCN1C(=O)C1(c2ccccc2)CCCC1 (stereo not drawn),11.6µM*,x,13µM*,0.8%
CCn1nnnc1SCC(=O)N1c2ccccc2Sc2ccccc21,u,5.0%,u,-3.1%
CCCCC[n+]1ccn(C2=C([O-])c3ccccc3C(=O)/C2=N\S(=O)(=O)c2ccccc2)c1,14.6µM*,3.8%,18.4µM*,-0.3%
CCN(CC)C(=O)COc1ccc(/C(C)=N/Nc2ncc(Cl)cc2Cl)cc1,u,2.6%,0.8%,-4.1%
CC(C)NC(=O)N[C@H]1CC[C@H](CC(=O)NCc2ccc(Oc3ccccc3)cc2)O[C@@H]1CO,u,x,u,-5.7%
Cn1nc(C(F)(F)F)c(/C=N/OC(=O)c2ccccc2)c1Sc1ccc(Cl)cc1,23.1µM*,-2.3%,23.1µM*,-3.1%
Cc1ccc(S(=O)(=O)/N=C(\N)Nc2nc(C)c3cc(C)ccc3n2)cc1,u,3.9%,u,u
Cc1ccccc1NC(=O)CSc1nc2ccc(NC(=O)COc3ccccc3F)cc2s1,13µM*,-3.6%,10.3µM*,-3.5%
COc1ccccc1N1CCN(C(=O)c2cc(-c3ccc4c(c3)OCO4)on2)CC1,-18.9%,-4.7%,u,1.7%
Cc1noc(C)c1S(=O)(=O)Nc1ccc2c(c1)CC(=O)N([C@H](C)CO)C[C@H](C)[C@@H](CN(C)CC1CC1)O2,-7.9%,0.3%,-11.4%,-1.6%
Cc1nc(NCCCN2CCOCC2)c2oc3ccccc3c2n1,-15.1%,6.7%,-16.0%,-23.9%
Cc1noc(C)c1NC(=O)Nc1cccc2c1O[C@H](CN(C)S(=O)(=O)c1cn(C)cn1)[C@@H](C)CN([C@H](C)CO)C2=O,12.5%,0.5%,-20.2%,-2.6%
C/C(=N\NC(=O)c1ccc(Cl)cc1)c1ccc(N2CCOCC2)cc1,-12.8%,0.0%,-29.2%,-29.3%
CCOC(=O)C1=C(C)NC(=O)CC1c1cc2c(cc1Br)OCO2 (stereo not drawn),-13.1%,-1.9%,-26.8%,1.6%
Cc1ccc(/C=C/c2onc(C)c2S(=O)(=O)N2CCC(C(=O)N3CCN(c4cc(C)ccc4C)CC3)CC2)cc1,u,0.6%,u,-5.0%
COC(=O)c1c(-c2c(Cl)cccc2Cl)noc1NC(=O)NN1CCCCC1,u,2.5%,16.4µM*,x
O=C(N/N=C/c1ccco1)c1cc(-c2cccc(Br)c2)nc2ccccc12,u,8.9%,5.8µM*,13.5%
N#Cc1c2c(c(NCCCN3CCOCC3)n3c1nc1ccccc13)CCC2,u,-5.7%,u,31.6µM*
CCOC(=O)C1=C(C)N(CCCCCC(=O)O)C(=O)NC1c1ccccc1OC(=O)c1cccs1 (stereo not drawn),-11.7%,-2.6%,-20.0%,0.7%
CCCCOc1ccc(CC(=O)N(C)O)cc1,u,x,u,-0.5%
SMILES,TDP1 cell CPT,TDP1 block,DT40 TDP1 no CPT,ClpP mod
COC(=O)c1ccsc1NC(=O)CCS(=O)(=O)c1ccc(Cl)cc1,u,x,18.4µM*,-4.4%
COCCCNCCCCOc1ccccc1-c1ccccc1,20.6µM*,-4.3%,14.6µM*,-0.9%
CC(C)CN1C(Nc2ccccc2)=NC[C@@H]1C,0.2%,x,13.9%,-2.4%
O=C(NN=C1c2ccccc2-c2ccccc21)c1ccccc1,u,20µM*,u,-2.7%
CC(C)NS(=O)(=O)c1ccc(CCC(=O)Nc2cc(Cl)ccc2Oc2ccccc2)cc1,23.1µM*,5.7%,23.1µM*,6.7%
C/C(=C\c1ccco1)CN1CCN(Cc2ccc(C)o2)C(CCO)C1 (stereo not drawn),-12.8%,-2.5%,-22.5%,x
Fc1ccc(-c2nc3n(c2-c2ccncc2)CCS3)cc1,x,17.7%,x,x
O=C(NCCc1ccccc1)c1sc2ncccc2c1-n1cccc1,25.9µM*,7.7%,u,-1.5%
O=C(NCC12CC3CC(CC(C3)C1)C2)c1cc2nc(-c3ccc(F)cc3)cc(C(F)(F)F)n2n1,4.0%,9.3%,-11.9%,-1.9%
O=Cc1ccc2[nH]ccc2c1,6.7%,x,-1.9%,0.4%
CC(C)N1CCN(C(=O)c2ccc(OC3CCN(CCc4ccccc4)CC3)cc2)CC1,u,2.7%,23.1µM*,-5.5%
Cc1cccc(N2CCN(C(=O)c3ccncc3)CC2)c1C,20.6µM*,1.1%,20.6µM*,0.7%
COCC(=O)Nc1cc(C(=O)N2CCOc3ccccc3C2)cc2nc(-c3cccnc3)n(C)c12,-10.8%[9.04 µM],x,-8.9%,x
ClC(Cl)c1nnc(-c2ccccc2)c(-c2c[nH]c3ccccc23)n1,3.66µM*,2.6%,u,25.1µM*
COC(=O)[C@@]1(Cc2ccc(OC)cc2)[C@H]2c3cc(C(=O)N4CCCC4)n(Cc4ccccc4)c3C[C@H]2CN1C(=O)c1ccccc1,u,x,16.4µM*,1.9%
CCOc1ccc(CNC(=O)C(C)n2ccc3cc(S(=O)(=O)N4CCCC4)ccc32)cc1 (stereo not drawn),u,3.6%,20.6µM*,-2.8%
COc1ccc(C(=O)Nc2nc(-c3ccccn3)cs2)cc1S(=O)(=O)N1CCOCC1,13µM*,-0.2%,5.17µM*,-4.6%
CSC[C@H]1CN(Cc2cccnc2)C(=O)[C@@H]1CC(=O)Nc1ccc(Br)cc1,-29.3%,x,u,-2.0%
Cc1ccc(Nc2nc(C)c(NC(=O)c3ccc(C)cc3)c(Nc3ccc(C)cc3)n2)cc1,6.51µM*,10.0%,4.61µM*,-3.0%
Cc1ccc2ccc3ccc(C)nc3c2n1,0.0164µM*,x,0.146µM*,-3.3%
COc1ccc(-c2csc(NC(C)c3nc4cc(C(F)(F)F)ccc4n3CCOCCO)n2)cc1 (stereo not drawn),16.4µM*,x,18.4µM*,-1.9%
COc1ccccc1NC(=O)CSc1ncc2c(n1)-c1cc(Cl)ccc1N(Cc1ccccc1)S2(=O)=O,u,0.0%,u,-10.0%
